Consider 13 compounds from PubChem BioAssay (NCI).

Among the test systems are NCI-H23 lung; NCI-H226 lung; NCI-H322M lung; HOP-62 NSCLC; NCI-H460 lung; HOP-92 NSCLC; NCI-H522 lung; A549/ATCC NSCLC; 786-0 renal; COLO 205 colon.
Test in all cases: NCI-60 one-dose screen, 48 h (100 = growth as untreated, 0 = no growth, -100 = all killed)
Common to all, as to conditions: 10 µM unless noted

About 83,000 compounds went through this panel and 20% of them were active in at least one assay; those are over-represented in the sample as a whole.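 Each cell line was grown in a 96-well plate and treated with one concentration of compound for 48 hours. Values below 10 were considered active.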 Unmarked numbers belong to inactive results. The source made the active and inactive calls.

`CNC(=O)c1cc(Oc2cccc3nc(NC(=O)Nc4cc(C(F)(F)F)ccc4Cl)ccc23)ccn1`: the growth with NCI-H23 lung is 80%; with NCI-H226 lung, 99.1%; in the experiment on NCI-H322M lung it was 101%; with HOP-62 NSCLC it was 95.2%; in the experiment with NCI-H460 lung, 101%; in the experiment on HOP-92 NSCLC, 115%. The growth was 94% with NCI-H522 lung, 90% in the experiment with A549/ATCC NSCLC, 68.8% with 786-0 renal and 67.5% in the experiment with COLO 205 colon.

With `O=C(CSc1nnc(-c2cc(-c3ccccc3)nc3ccccc23)n1-c1ccccc1)Nc1ccc(C(=O)/C=C/c2ccc(Cl)cc2)cc1`, the growth with NCI-H23 lung is 96.1%; in the experiment on NCI-H226 lung, 91.4%; with NCI-H322M lung, 93.1%; in the experiment on HOP-62 NSCLC, 93%; with NCI-H460 lung it was 102%; in the experiment with HOP-92 NSCLC, 82.1%. In addition, the growth was 71.8% with NCI-H522 lung, 84.4% with A549/ATCC NSCLC, 96.3% with 786-0 renal and 99.6% in the experiment with COLO 205 colon.

Regarding `CCOc1ccc(-n2nc(C(=O)NCc3ccccc3OC)nc2-c2cc(OC)c(OC)c(OC)c2)cc1`, the growth in the experiment on NCI-H23 lung was 60.7%; in the experiment with NCI-H226 lung, 62.5%; in the experiment on NCI-H322M lung it was 52.4%; in the experiment on HOP-62 NSCLC, 62.2%; in the experiment with NCI-H460 lung it was 30.5%; in the experiment with HOP-92 NSCLC it was 29%. Besides, the growth was 35.7% in the experiment with NCI-H522 lung, 34.5% with A549/ATCC NSCLC, 41.5% in the experiment with 786-0 renal and 30.3% in the experiment with COLO 205 colon.

As for `Cc1ccc(Cl)cc1NC(=O)c1sc2nc3c(cc2c1N)C(=O)CCC3`, the growth in the experiment on NCI-H23 lung is 63%; in the experiment with NCI-H226 lung, 88.3%; in the experiment on NCI-H322M lung, 95.7%; in the experiment on HOP-62 NSCLC, 60.9%; in the experiment with NCI-H460 lung, 28.1%; in the experiment on HOP-92 NSCLC, 56.9%. Further, the growth in the experiment on NCI-H522 lung was 22.9%; in the experiment on A549/ATCC NSCLC it was 53.9%; with 786-0 renal, 89.3%; in the experiment on COLO 205 colon, 39.7%.

For the compound `CN(C)CCCC1(c2ccc(F)cc2)OCc2cc(-c3cc4ccccc4s3)ccc21` (stereo not given), the growth in the experiment on NCI-H23 lung was 76.8%; with NCI-H226 lung it was 67.9%; in the experiment on NCI-H322M lung, 56.8%; in the experiment on HOP-62 NSCLC it was -65.8% (active); in the experiment on NCI-H460 lung, -78.1% (active); in the experiment with HOP-92 NSCLC it was 26.8%. In addition, the growth in the experiment with NCI-H522 lung is -9.87% (active); in the experiment on A549/ATCC NSCLC, -67.1% (active); in the experiment on 786-0 renal it was 57.8%; in the experiment with COLO 205 colon it was -65.6% (active).

For the compound `C#CCOc1cccc(-c2ncnc3cc(NC(=O)C=C)ccc23)c1`, the growth with NCI-H23 lung is 69%; in the experiment on NCI-H226 lung, 69.9%; with NCI-H322M lung it was 70.3%; in the experiment on HOP-62 NSCLC, 36.4%; in the experiment on NCI-H460 lung it was 29.1%; in the experiment on HOP-92 NSCLC, 14.9%. Moreover, the growth was 10.5% in the experiment with NCI-H522 lung, 44.5% in the experiment on A549/ATCC NSCLC, 29.9% in the experiment with 786-0 renal and 24.4% in the experiment on COLO 205 colon.

For `O=C(Nc1ccccc1[N+](=O)[O-])c1ccc(Cl)c(Cl)c1`, the growth with NCI-H23 lung was 86.6%; in the experiment on NCI-H226 lung it was 79.9%; in the experiment with NCI-H322M lung, 101%; in the experiment with HOP-62 NSCLC, 102%; with NCI-H460 lung, 93.4%; in the experiment with HOP-92 NSCLC, 69.7%. The growth in the experiment with NCI-H522 lung is 69.9%; in the experiment with A549/ATCC NSCLC, 104%; with 786-0 renal it was 105%; with COLO 205 colon it was 110%.

Consider `CC(C)(C)c1cc(Cl)c(O)c(CNCCO)c1`, for which the growth with NCI-H23 lung was 112%; with NCI-H226 lung it was 98.5%; in the experiment with NCI-H322M lung it was 118%; in the experiment on HOP-62 NSCLC, 101%; with NCI-H460 lung, 101%; with HOP-92 NSCLC it was 90.8%. The growth in the experiment with NCI-H522 lung was 106%; in the experiment on A549/ATCC NSCLC, 109%; with 786-0 renal it was 102%; in the experiment on COLO 205 colon, 112%.

`COc1ccc(/C=C/C(c2cc(OC)c(OC)c(OC)c2)n2ccnc2)cc1O` (stereo not given): the growth with NCI-H23 lung is 55.7%; with NCI-H226 lung, 88.4%; in the experiment with NCI-H322M lung, 45.8%; with HOP-62 NSCLC it was 47.2%; in the experiment on NCI-H460 lung, 16.5%; in the experiment with HOP-92 NSCLC, 30.5%. Further, the growth was 24.6% in the experiment on NCI-H522 lung, 29.1% in the experiment with A549/ATCC NSCLC, 34% with 786-0 renal and 89.8% with COLO 205 colon.

Consider `Cc1ccc(CNc2c3ccccc3nc3ccccc23)cc1`, for which the growth with NCI-H23 lung was 29.3%; in the experiment on NCI-H226 lung, 41.5%; in the experiment with NCI-H322M lung, 39.7%; with HOP-62 NSCLC, 43.7%; with NCI-H460 lung, 8.75% (active); with HOP-92 NSCLC, 3.24% (active). The growth is 49% in the experiment with NCI-H522 lung, 26.1% in the experiment on A549/ATCC NSCLC, 25.4% with 786-0 renal and 0.281% (active) in the experiment with COLO 205 colon.

Take `Cc1ccc(C(=O)c2ccc(CC(=O)N=Nc3c(O)[nH]c4ccc(Br)cc34)n2C)cc1`: the growth in the experiment with NCI-H23 lung was 76.1%; in the experiment with NCI-H226 lung, 77.9%; with NCI-H322M lung it was 92%; in the experiment on HOP-62 NSCLC, 89.6%; in the experiment on NCI-H460 lung it was 104%; with HOP-92 NSCLC, 106%. For the same compound, the growth in the experiment on NCI-H522 lung is 84.1%; in the experiment on A549/ATCC NSCLC, 87.2%; with 786-0 renal, 97.6%; in the experiment on COLO 205 colon, 106%.

For the compound `Nc1[nH]n2cc(-c3ccc(F)cc3)nc2c1N=Nc1ccc(S(N)(=O)=O)cc1`, the growth in the experiment on NCI-H23 lung is 80.9%; in the experiment with NCI-H226 lung it was 88.4%; in the experiment on NCI-H322M lung, 41.9%; in the experiment on HOP-62 NSCLC, 90.7%; in the experiment on NCI-H460 lung it was 58.8%; in the experiment on HOP-92 NSCLC it was 74.9%. The growth in the experiment with NCI-H522 lung was 55.3%; in the experiment with A549/ATCC NSCLC it was 84.6%; in the experiment with 786-0 renal it was 68.1%; in the experiment on COLO 205 colon it was 95.1%.

As for `O=C(CI)NC(=O)NC(=O)NCc1ccccc1`, the growth in the experiment with NCI-H23 lung is 32.6%; in the experiment with NCI-H226 lung it was -43.6% (active); in the experiment with NCI-H322M lung, 86.4%; in the experiment with HOP-62 NSCLC it was 85.9%; in the experiment with NCI-H460 lung it was 102%; in the experiment with HOP-92 NSCLC, -17.4% (active). Moreover, the growth in the experiment with NCI-H522 lung was -82% (active); with A549/ATCC NSCLC, 92.9%; with 786-0 renal, 23.9%; in the experiment with COLO 205 colon, -41.4% (active).
